# CSC inhib – blocks cancer stem cells; cancer stem cell-like cells viability, luminescence; inhibition, % at 7.5 µM; 300,000 tested, 1.1% active; AID 2717; in the data active means inhibition above about 75%; tested in HMLE shEcad cells
# MPTP inh – blocks calcium-induced mitochondrial swelling. isolated mouse mitochondria, Ca2+ swelling absorbance, 30 min. inhibition, % at 10 µM. 360,000 tested, 1.4% active. AID 602449;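 active means inhibition of 50% or more, scaled per plate between neutral and stimulator controls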;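 further: 0% = DMSO wells given calcium and 100% = 1 mM EGTA wells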
# Beta apoptosis – blocks beta cell apoptosis. protection from apoptosis, % (test concentration not listed). 300,000 tested, 0.8% active. INS-1E cytokine-induced death, ATP luminescence, 48 h; percent of positive-control rescue, neutral wells zero. AID 435005;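 active means Every replicate reaches about 75%, or at least half do and their mean reaches it too, limit read from the data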;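 further: 0% = cytokine-treated negative control wells and 100% = positive control rescue; higher means more ATP so stronger rescue from cytokine killing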
# Calb FLC – affects C. albicans growth with fluconazole. 300,000 tested, 0.57% active. C. albicans CaCi-2 (fluconazole-resistant clinical isolate) + fluconazole, Alamar Blue growth, 48 h. growth inhibition, % (no concentration beside the values);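 active means growth inhibition above about 58% in most replicates, limit read from the data, passing the limit was not always enough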;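 further: all wells also contain fluconazole at 8 µg/ml as a sub-toxic cotreatment; 0% = median of DMSO wells and 100% = median of geldanamycin control wells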
# Mdm2-MdmX inh – inhibitors of human Mdm2/MdmX interaction; SaOS-2 split-luciferase Mdm2/MdmX complementation, luminescence; inhibition, % at 8 µM; 330,000 tested, 3% active; AID 485346;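 active means inhibition of at least 50% at 8 µM in the primary screen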
# MPTP counter – membrane potential counter-screen of mitochondrial pore inhibitors; shares compounds with MPTP inh; isolated mitochondria, Rhodamine 123 fluorescence; inhibition, % at 10 µM; 5,000 tested, 78% active; in the data active means inhibition above about 22%;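 further: 0% = DMSO vehicle and 100% = positive control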
# MPTP swell DR – MPTP inhibition, dose response swelling confirmation; shares compounds with MPTP inh; isolated mitochondria swelling, absorbance; IC50, µM; 780 tested, 58% active; in the data active means IC50 below about 20 µM
# MPTP counter DR – counter-screen for mitochondrial permeability transition pore inhibitors, dose response; shares compounds with MPTP inh; IC50, µM; AID 651564; isolated mitochondria counterscreen, fluorescence read-out; 780 tested, 49% active; in the data active means IC50 below about 80 µM
# * hit, by the source's call; i = inactive; ? = inconclusive; . = not tested or not shown. Only some compounds are listed: those with a hit (about 4.8% of all), similar ones and a draw of the others.
SMILES,CSC inhib,MPTP inh,Beta apoptosis,Calb FLC,Mdm2-MdmX inh,MPTP counter,others
CCc1ccc(N=C2NC(=O)/C(=C/c3ccc(OCC(=O)O)c(OC)c3)S2)cc1,.,0,.,0,-21,.,
COCC1CCN(C(=O)c2cc(COc3cccc4cnccc34)on2)CC1,-4,6,28,-4,40,.,
O=C(Nc1ccncc1)c1ccc2c(c1)C(=O)N(C1CCCCC1)C2=O,6,91*,-4,0,-2,97*,
Cc1onc(-c2c(Cl)cccc2Cl)c1C(=O)NCc1ccco1,-8,72*,-2,0,-8,4,MPTP swell DR=i;MPTP counter DR=>80
CC(C)CCN(C(=S)Nc1cccc(C(F)(F)F)c1)C(C)c1ccccn1 (stereo not given),24,63*,-1,6,21,74*,
O=C(Nc1cccc([N+](=O)[O-])c1)Nc1cccs1,-3,89*,16,64,29,85*,
Cc1ccccc1OCCCCn1cnc2ccccc21,4,93*,103*,42,12,89*,
CCCCNC(=O)C1(C)CCN1C(=O)c1ccc2c(c1)C(C)(C)CCC2(C)C (stereo not given),.,0,.,.,.,.,
CCOC(=O)C1=CCN(S(=O)(=O)c2ccccc2Cl)C1c1ccc(C)cc1 (stereo not given),.,0,.,.,.,.,
Fc1ccccc1CN1CCCN(C(=S)Nc2cccc(Cl)c2)C1,6,92*,0,-7,2,76*,
C[C@@H]1CN([C@@H](C)CO)C(=O)CCCn2nncc2CO[C@H]1CN(C)C(=O)OCc1ccccc1,.,-1,.,.,.,.,
CCN(CC)S(=O)(=O)c1ccc(O)c(C(=O)OCC(=O)NC23CC4CC(CC(C4)C2)C3)c1,-1,83*,-7,.,28,81*,
S=C(NCc1cccnc1)Nc1cc(Cl)cc(Cl)c1,5,82*,-12,-20,-1,82*,
Oc1ccc(/C=N/Nc2nc(-c3cccnc3)nc3ccccc23)c(O)c1,16,9,21,?,33,.,
COc1ccc(/C=C/c2nc(-c3ccccc3O)n[nH]2)cc1,44,56*,0,-15,-263,46*,
O=C(CSCc1ccc(Cl)cc1)Nc1ccc(S(=O)(=O)N2CCCCCC2)cc1,43,53*,-4,2,-25,80*,
COc1ccc(Nc2ccnc(Nc3ccc(OC)cc3)n2)cc1,34,78*,36,-32,21,1,MPTP swell DR=11*;MPTP counter DR=35*
CC(=O)Nc1cccc(NC(=O)Nc2ccc(C)c(Cl)c2)c1,10,3,0,11,3,.,
CCOC(=O)[C@]12CCCC=C1N(Cc1ccco1)C(=O)[C@H](CC(=O)NCC13CC4CC(CC(C4)C1)C3)C2,.,0,.,.,.,.,
CCOC(=O)c1c(C)[nH]c(C(=O)OCC(=O)Nc2ccc(Cl)cn2)c1C,-16,1,-2,.,14,.,
Cc1cc(C)cc(OCC(=O)N2N=C(C(F)(F)F)CC2(O)C(C)(C)C)c1 (stereo not given),4,57*,7,-8,10,43*,
O=C(NC(O)C(=O)c1ccccc1)c1ccc(F)cc1 (stereo not given),-1,0,-7,-10,22,.,
CC(C)C(OC(=O)c1nsc(Cl)c1Cl)C(=O)NC1CCCCC1 (stereo not given),-18,-2,1,-12,-10,.,
CCOc1ccccc1OCCCC(=O)NNC(=O)c1nn(C)c(=O)c2ccccc12,.,-3,-5,.,-5,.,
O=C(NCc1ccc(Cl)cc1)C1CC(O)CN1S(=O)(=O)c1ccc(Cl)cc1 (stereo not given),-9,0,3,-4,-29,.,
SMILES,CSC inhib,MPTP inh,Beta apoptosis,Calb FLC,Mdm2-MdmX inh,MPTP counter,others
O=C(CONS(=O)(=O)c1ccc(Cl)cc1)NCCNc1ncc(C(F)(F)F)cc1Cl,38,70*,4,17,-10,77*,
COc1cc(OC)cc(C(=O)N2CCN(C(=O)c3ccc(OC)c(OC)c3)CC2)c1,1,-2,-1,0,1,.,
Fc1ccccc1NC(=S)NCCc1ccccc1,-2,1,6,-5,-3,.,
O=C(CCc1nnc2ccc(N3CCC4(CC3)OCCO4)nn12)NCc1ccccc1Cl,-13,3,-4,-1,10,.,
Cc1cc(Cl)ccc1OCC(=O)Nc1ccncc1,3,80*,0,7,16,79*,
Cc1cc(C)nc(NC(=O)CN2C(=O)c3ccccc3S2(=O)=O)n1,1,-1,.,4,-5,.,

# Screens: PubChem, several laboratories
